Data from publication PMC8384837, “Expanding the binding specificity for RNA recognition by a PUF domain”.
Where a chain is given by its changes, count along the chain named.

Experiments:
Test in all cases: yeast three-hybrid, YBZ-1, SC-Leu-His + 0.5 mM 3-AT, 4 days
Conditions in all cases: tags: N-Gal4 AD-HA kept; label: inside an RPR1-promoter hybrid RNA with tandem MS2 sites; ssRNA
[1] = biological target: PUM1 PUF domain R7-RGK (Homo sapiens, UniProt Q14671 828-1176, S1079R;N1080G;E1083K)
In short: (§1)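 The interaction score is the log change in how often each variant appears, from input to selection. Frequencies came from PCR-amplified, Illumina-sequenced repeat regions of Pumilio-1 PUF domain libraries grown in strain YBZ-1 (LexA–MS2 coat fusion, HIS3 reporter) alongside matching RNA elements. Input plates were SC-Leu and selection plates were SC-Leu-His + 0.5 mM 3-AT, each for four days, and the log2 calculation used a pseudocount of 1 where a variant was absent.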

[2] = biological target: PUM1 PUF domain R4-PFY (Homo sapiens, UniProt Q14671 828-1176, N971P;H972F;Q975Y)
In short: as §1

[3] = biological target: PUM1 PUF domain R8-RYP (Homo sapiens, UniProt Q14671 828-1176, N1122R;Q1126P)
In short: as §1

[4] = biological target: PUM1 PUF domain R5-SQG (Homo sapiens, UniProt Q14671 828-1176, C1007S;R1008Q;Q1011G)
In short: as §1

[5] = biological target: PUM1 PUF domain R5-GSR (Homo sapiens, UniProt Q14671 828-1176, C1007G;R1008S;Q1011R)
In short: as §1

[6] = biological target: PUM1 PUF domain R5-ERF (Homo sapiens, UniProt Q14671 828-1176, C1007E;Q1011F)
In short: as §1

[7] = biological target: PUM1 PUF domain R5-AYF (Homo sapiens, UniProt Q14671 828-1176, C1007A;R1008Y;Q1011F)
In short: as §1

[8] = biological target: T1, PUM1 PUF domain R6-IYK (Homo sapiens, UniProt Q14671 828-1176, N1043I;Q1047K)
T1 sequence: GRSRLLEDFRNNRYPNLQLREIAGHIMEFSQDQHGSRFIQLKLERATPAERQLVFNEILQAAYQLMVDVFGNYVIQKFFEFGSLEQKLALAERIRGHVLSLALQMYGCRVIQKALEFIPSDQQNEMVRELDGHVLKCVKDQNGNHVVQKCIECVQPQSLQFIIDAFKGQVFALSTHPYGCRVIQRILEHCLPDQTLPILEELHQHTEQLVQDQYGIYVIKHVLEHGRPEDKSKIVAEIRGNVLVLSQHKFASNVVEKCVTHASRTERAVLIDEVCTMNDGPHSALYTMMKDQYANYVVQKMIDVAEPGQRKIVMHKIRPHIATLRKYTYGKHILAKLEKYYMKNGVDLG
In short: as §1

[9] = biological target: T2, PUM1 PUF domain R6-GFK (Homo sapiens, UniProt Q14671 828-1176, N1043G;Y1044F;Q1047K)
T2 sequence: T1 sequence with I216G, Y217F
In short: as §1

[10] = biological target: PUM1 PUF domain R3-TIE (Homo sapiens, UniProt Q14671 828-1176, C935T;R936I;Q939E)
In short: as §1

GGCUAGAACUAGUGGAUCCCCCGGCGCCCGGCGGCUCGAGCCCGGGUAAGUUUAAAUAGUCUGCAUGCCGCCGGGCGCCAUGCCUGCAGGUCGACUCUAGAAAACAUG
binding signal [1]: 6.69 log2 enrichment (interaction score)

GGCUAGAACUAGUGGAUCCCCCGGCGCCCGGCGGCUCGAGCCCGGGUAAGUGUAUAUAGUCUGCAUGCCGCCGGGCGCCAUGCCUGCAGGUCGACUCUAGAAAACAUG
binding signal [2]: 3.71 log2 enrichment (interaction score)

GGCUAGAACUAGUGGAUCCCCCGGCGCCCGGCGGCUCGAGCCCGGGUAAGCGUAAAUAGUCUGCAUGCCGCCGGGCGCCAUGCCUGCAGGUCGACUCUAGAAAACAUG
binding signal [3]: 6.03 log2 enrichment (interaction score)

GGCUAGAACUAGUGGAUCCCCCGGCGCCCGGCGGCUCGAGCCCGGGUAAGUGUGAAUAGUCUGCAUGCCGCCGGGCGCCAUGCCUGCAGGUCGACUCUAGAAAACAUG
binding signal [4]: 3.41 log2 enrichment (interaction score)

GGCUAGAACUAGUGGAUCCCCCGGCGCCCGGCGGCUCGAGCCCGGGUAAGUCUAAAUAGUCUGCAUGCCGCCGGGCGCCAUGCCUGCAGGUCGACUCUAGAAAACAUG
binding signal [1]: 5.3 log2 enrichment (interaction score)

GGCUAGAACUAGUGGAUCCCCCGGCGCCCGGCGGCUCGAGCCCGGGUAAGUGUCAAUAGUCUGCAUGCCGCCGGGCGCCAUGCCUGCAGGUCGACUCUAGAAAACAUG
binding signal [5]: 5.07 log2 enrichment (interaction score) | binding signal [6]: 3.35 log2 enrichment (interaction score)

GGCUAGAACUAGUGGAUCCCCCGGCGCCCGGCGGCUCGAGCCCGGGUAAGUGUAAAUAGUCUGCAUGCCGCCGGGCGCCAUGCCUGCAGGUCGACUCUAGAAAACAUG
binding signal [7]: 3.62 log2 enrichment (interaction score) | binding signal [3]: 4.32 log2 enrichment (interaction score) | binding signal [5]: 1.75 log2 enrichment (interaction score) | binding signal [8]: 2.06 log2 enrichment (interaction score) | binding signal [2]: 5.35 log2 enrichment (interaction score) | binding signal [6]: 2.71 log2 enrichment (interaction score) | binding signal [9]: 2.55 log2 enrichment (interaction score)

GGCUAGAACUAGUGGAUCCCCCGGCGCCCGGCGGCUCGAGCCCGGGUAAGUGUUAAUAGUCUGCAUGCCGCCGGGCGCCAUGCCUGCAGGUCGACUCUAGAAAACAUG
binding signal [4]: 0.27 log2 enrichment (interaction score) | binding signal [5]: 3.01 log2 enrichment (interaction score) | binding signal [6]: 3.92 log2 enrichment (interaction score)

GGCUAGAACUAGUGGAUCCCCCGGCGCCCGGCGGCUCGAGCCCGGGUAAGUGUAAGUAGUCUGCAUGCCGCCGGGCGCCAUGCCUGCAGGUCGACUCUAGAAAACAUG
binding signal [10]: 4.39 log2 enrichment (interaction score)
